hERG WT inh – qHTS for Inhibitors of KCHN2 3.1: Wildtype qHTS. activity change, % at 1.84 µM. U2OS, BacMam KCNH2, thallium flux FluxOr; active compounds read low. 340,000 tested, 0.37% active;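 active = maximum activity change below -70%; inconclusive = maximum activity change between -70% and -50%; inactive = maximum activity change above -50%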; also: % is scaled to controls: 0 for no effect and ±100 for the full control effect
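U2OS cells transduced with wild-type KCNH2 virus are loaded with FluxOr dye for 45 min, and thallium flux is measured in kinetic reads before and after stimulation buffer. Rate constants are normalized to DMSO controls.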
EPAC2 antag – qHTS for Antagonist of cAMP-regulated guanine nucleotide exchange factor 2 (EPAC2): primary screen | Rap guanine nucleotide exchange factor 4 (Homo sapiens), Q8WZA2 | EPAC2 GEF exchange of Rap1B-BODIPY-GDP, fluorescence | Potency, µM (highest dose often 114 µM), without a hit: at the top dose activity, negative = inhibition, usual class: inhibitors | 360,000 tested, 0.18% active | AID 720708, 2013; also: potency is read from the fitted curve at half-maximal effect; % is scaled to controls: 0 for no effect and ±100 for the full control effect; nearly all actives have a fitted effect of over 45% in size
EPAC1 antagonist – qHTS for Antagonist of cAMP-regulated guanine nucleotide exchange factor 3 (EPAC1): primary screen; AID 720709, 2013; EPAC1 GEF assay, Rap1b-BODIPY-GDP exchange fluorescence; 360,000 tested, 0.14% active; Potency, µM (doses to about 115 µM), without a hit: at the highest dose activity change, negative = inhibition, hits mostly inhibitors; Rap guanine nucleotide exchange factor 3 (Homo sapiens), O95398;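 also: potency is read from the fitted curve at half-maximal effect; plate controls were vehicle for no effect and positive control for full effect; nearly all actives have a fitted effect of over 50% in size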
Target sequence (O95398 whole entry, looked up): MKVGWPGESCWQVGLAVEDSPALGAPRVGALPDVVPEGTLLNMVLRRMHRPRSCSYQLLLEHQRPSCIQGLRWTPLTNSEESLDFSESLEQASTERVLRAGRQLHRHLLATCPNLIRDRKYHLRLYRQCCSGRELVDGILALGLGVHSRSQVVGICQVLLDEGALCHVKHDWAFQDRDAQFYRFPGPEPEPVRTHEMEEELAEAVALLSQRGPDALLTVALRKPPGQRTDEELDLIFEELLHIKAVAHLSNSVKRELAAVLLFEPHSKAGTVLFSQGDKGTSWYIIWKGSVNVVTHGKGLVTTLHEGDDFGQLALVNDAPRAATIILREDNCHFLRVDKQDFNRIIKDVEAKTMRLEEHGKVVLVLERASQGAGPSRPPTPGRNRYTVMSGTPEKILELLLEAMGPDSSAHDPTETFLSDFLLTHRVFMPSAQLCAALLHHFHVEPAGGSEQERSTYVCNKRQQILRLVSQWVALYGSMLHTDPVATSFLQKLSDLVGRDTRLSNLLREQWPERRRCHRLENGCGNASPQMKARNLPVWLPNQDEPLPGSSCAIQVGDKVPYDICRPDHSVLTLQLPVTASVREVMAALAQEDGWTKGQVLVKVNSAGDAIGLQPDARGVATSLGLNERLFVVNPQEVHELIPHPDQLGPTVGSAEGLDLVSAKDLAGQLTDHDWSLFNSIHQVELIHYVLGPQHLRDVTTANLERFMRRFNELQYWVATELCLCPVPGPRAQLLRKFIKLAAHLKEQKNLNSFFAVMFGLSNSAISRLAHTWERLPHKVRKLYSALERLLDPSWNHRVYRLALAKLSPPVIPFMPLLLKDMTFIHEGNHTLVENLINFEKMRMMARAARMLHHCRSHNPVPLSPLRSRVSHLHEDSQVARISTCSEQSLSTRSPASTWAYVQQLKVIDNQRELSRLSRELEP
EPAC1 ag – qHTS for Agonist of cAMP-regulated guanine nucleotide exchange factor 3 (EPAC1): primary screen | Rap guanine nucleotide exchange factor 3 (Homo sapiens), O95398 | EPAC1 agonist qHTS, biochemical assay; response scale: 100% = response to 6.5 mM cAMP | Potency, µM (doses to about 154 µM), for the others: at the top dose activation, usual class: activators | 360,000 tested, 0.073% active; also: potency is read from the fitted curve at half-maximal effect; nearly all actives have a fitted effect of over 60% in size
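EPAC1 100 nM, Rap1B–BODIPY-GDP 250 nM, unlabeled GDP 50 uM; compound titration; 5 min RT; kinetic read ex480/em540 at 5-min intervals ×30 min; data normalized to 6.5 mM cAMP agonist control.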
EPAC2 ag – qHTS for Agonist of cAMP-regulated guanine nucleotide exchange factor 4 (EPAC2): primary screen; 360,000 tested, 0.079% active; Rap guanine nucleotide exchange factor 4 (Homo sapiens), Q8WZA2; EPAC2 activation, biochemical qHTS; response scale: 100% = 6.5 mM cAMP response; Potency, µM (top dose mostly 154 µM), for the others: at the top dose activation, most hits filed as activators; also: potency is read from the fitted curve at half-maximal effect; nearly all actives have a fitted effect of over 50% in size
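EPAC2 (100 nM) mixed with Rap1B loaded with BODIPY-GDP (250 nM) plus 50 uM unlabeled GDP; compounds pinned in, 5 min RT, then read every 5 min for 30 min (ex 480, em 540 nm). Normalized to cAMP control.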
KCNH2 3.1 block – qHTS for Inhibitors of KCHN2 3.1: Mutant qHTS; U2OS KCNH2 3.1, thallium flux FluxOr; active compounds read low; activity change, % (tested at about 1.8 µM); 340,000 tested, 0.95% active; AID 720553, 2013;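 active = maximum activity change below -70%; inconclusive = maximum activity change from -70% to -50%; inactive = maximum activity change above -50%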;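 also: thallium influx rate constant from kinetic fluorescence after stimulation buffer; % is scaled to controls: 0 for no effect and ±100 for the full control effect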
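We transduce U2OS cells with the mutant 3.1 virus, culture them overnight, load FluxOr with Red40 quencher for 45 min, then add stimulation buffer and read kinetically for 2 min to derive a normalized rate constant.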
* = called active by the depositor; i = inactive; ? = inconclusive; . = not tested or not shown; [ ] = remark or other dose. Shown are actives, neighbours in structure and some others; about 1.4% of the full set was active somewhere. Unless noted, calls follow the shape of the dose curve; as a rule, active = well fitted curve in the direction sought with a large enough effect; inconclusive = small, poorly fitted or top-dose-only effect, or another doubt; inactive = no such curve, though single readings can be large; an effect the other way counts as inactive or inconclusive.

SMILES | hERG WT inh | EPAC2 antag | EPAC1 antagonist | EPAC1 ag | EPAC2 ag | KCNH2 3.1 block
CCC(C)c1ccc(NC(=O)NCCN2CCCCC2)cc1 (stereo not given) | 9 | 8% | -9% | -2% | 4% | -94*
CCOC(=O)c1ccccc1NC(=O)COC(=O)C1CCCC1 | -104* | -5% | -8% | 5% | 4% | 11
COc1ccc(-c2c(C(F)(F)F)nn(C)c2NC(=O)CSCC(=O)O)cc1 | -4 | 18% | 15% | 7% | 9% | -4
Nc1c(-c2cccc(Cl)c2)cnn1-c1ccccc1 | -6 | -17% | -19% | 11% | 13% | -88*
CCOc1ccc(CN2CCC(Cc3ccccc3)CC2)cc1 | -85* | 4% | 0% | 2% | 6% | -92*
Cc1nn(CC(=O)NCCCN2CCC(Cc3ccccc3)CC2)c(=O)c2cc(-c3ccccc3)nn12 | -87* | 1% | -7% | -6% | -14% | -103*
Clc1cccc(-c2ccc(-c3nc4ccccn4c3NCc3ccccc3)cc2)c1 | 0 | -12% | -1% | -2% | 13% | 5
CC(=O)Nc1ccc(S(=O)(=O)N(C)CC(=O)OC(C)C(=O)NC2(C#N)CCCCC2)cc1 (stereo not given) | -6 | 7% | 2% | 3% | 5% | -2
CCN(CC(=O)Nc1c(F)cccc1F)C(=O)c1cccc(S(=O)(=O)NCc2ccccc2)c1 | -219* | 11% | -18% | 4% | 12% | 5
Cc1ccccc1-c1cc2nc(NCc3ccccc3F)n(C)c(=O)c2s1 | . | 14% | -25% | 8% | 15% | .
O=C(NNC(=O)c1n[nH]c(=O)c2ccccc12)c1ccc(Br)cc1 | -3 | 2% | -6% | -5% | 1% | -7
O=[N+]([O-])c1ccc(C2=NN(c3ccccc3)C(c3ccco3)C2)cc1 (stereo not given) | ? | 11% | -15% | 8% | 9% | ?
COCC(=O)Nc1ccc(S(=O)(=O)Nc2nccs2)cc1 | -3 | -1% | 8% | 7% | 11% | 30
COc1cc2c(cc1OC)-c1cc(NC3CCCCC3)nc(=O)n1CC2 | -1 | -4% | 0% | 12% | 6.3µM* | 7
COc1ccc(OC(C)C(=O)Nc2ccccc2F)cc1 (stereo not given) | -2 | -14% | 6% | -3% | 4% | 9
CC1CCN(c2ccc3c(c2)S(=O)(=O)c2cccc(C(=O)NCc4ccc(F)cc4)c2C3=O)CC1 | -34 | 381% | 80% | -147% | -103% | -24
OCCN1CCN(c2nc(NCc3ccco3)c3ccccc3n2)CC1 | 18 | -5% | 2% | 4% | -3% | -19
COC(=O)C(NC(=O)c1ccc(F)cc1)(Nc1ncc(S(=O)(=O)c2ccc([N+](=O)[O-])cc2)s1)C(F)(F)F (stereo not given) | -75* | -13% | ? | 9% | -3% | -80*
CCOC(=O)N1CCC(NC(=O)c2cc3sccc3n2CC)CC1 | -10 | -10% | -13% | 2% | 3% | -8
O=C(Nc1ccc(F)cc1)C(c1ccccc1OC(F)(F)F)N1CCN(c2cccc(C(F)(F)F)n2)CC1 (stereo not given) | . | -8% | -25% | -5% | 0% | .
Cc1ccc(CN2CCSCC2)cc1 | -5 | 1% | -27% | -6% | 3% | 10
CCN(CC(=O)Nc1c(F)cccc1F)C(=O)C1(c2ccccc2)CC1 | 0 | 16% | -1% | -6% | 3% | .
CSc1nc(N2CCN(Cc3ccc4c(c3)OCO4)CC2)c2ccccc2n1 | -1 | -6% | -12% | 10% | 19% | -73*
Cn1c(CCN2CCN(c3ccccn3)CC2)nc2cc(NS(=O)(=O)c3ccc(Cl)cc3)ccc21 | -80* | -20% | -9% | 1% | 2% | -104*
Cc1c(C)c2ccc(OCC(=O)Nc3ccc(S(N)(=O)=O)cc3)c(C)c2oc1=O | 5 | 22% | 71µM* | -3% | -7% | -5
SMILES | hERG WT inh | EPAC2 antag | EPAC1 antagonist | EPAC1 ag | EPAC2 ag | KCNH2 3.1 block
Cc1nc2c(sc(=S)n2Cc2ccco2)c(=O)n1CC(=O)Nc1ccc(F)cc1 | 21 | -12% | -4% | -10% | -3% | -87*
O=C(COC(=O)c1ccccc1C(=O)c1ccc(Cl)cc1)NCCc1ccccc1 | -10 | -9% | -11% | -7% | 10% | -72*
COc1ccccc1C(=O)NC(=S)Nc1ccc(NC(=O)c2ccco2)cc1 | 11 | -2% | 9% | 6% | -2% | -73*
CCC(=O)N[C@@H]1C=C[C@@H](CC(=O)NCc2ccccc2F)O[C@@H]1CO | . | 12% | -3% | 0% | 9% | .
O=C(NCCc1nc2ccccc2[nH]1)/C(=C/c1ccc2c(c1)OCO2)NC(=O)c1ccccc1Cl | ? | 5% | 2% | -7% | -2% | -77*
CCc1cc(-c2onc(C)c2-c2cscn2)c(O)cc1OC | -3 | -16% | -3% | -1% | 3% | -90*
S=C(Nc1ccc(Br)cc1Cl)N1CCCC1 | -4 | 3% | -2% | 7% | -2% | 6
Cc1cc(C)c(NC(=O)COC(=O)c2cccc3c2C(=O)c2ccccc2C3=O)c(C)c1 | -25 | 12% | -3% | 5% | 1% | .
CCOC(=O)CCN(C(=O)Nc1ccccc1)C1CCCCC1 | -12 | 1% | -6% | 11% | 6% | 8
CCn1c(C(=O)NC2CCC(C)CC2)cc2sccc21 (stereo not given) | -233* | 14% | -2% | -8% | 4% | -2
COC(=O)c1cc(C(=O)c2cc(Cl)ccc2O)coc1=N | -172* | 2% | 4% | 0% | 9% | -5
COc1ccc(CCn2c(=N)c(S(=O)(=O)c3ccc(C)cc3)cc3c(=O)n4ccccc4nc32)cc1 | 4 | 89µM* | 105% | -17% | -7% | -2
COc1cccc(C(=O)NCC2CCCN(C(=O)Cc3cccc(C)c3)C2)c1OC (stereo not given) | -4 | -18% | 3% | 0% | 1% | 0

Screens as filed in PubChem BioAssay.
